Experimental data published in PubChem BioAssay AID1159580 (chemical genetic matrix, 2015).
Several values for one entry are separate records, joined by “and”; a condition that tells them apart may be missing. Identical values can stand only once. Among all 5,500 compounds or so, about 2,000 (36%) were called active. Not shown: some 18% with an inconclusive outcome. Rule as the data show it: active = normalized growth mostly below about 0.91 (no sharp cut-off); inconclusive = no clear call, values can overlap the other calls; inactive = mostly above about 0.92. The list shows a part of the results.

Assay: chemical genetic growth profiling, strain panel (AID 1159580);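 also: tested at 20 µM; growth read once vehicle control cultures reached saturation at 30 °C; 1 = growth at the plate median or of vehicle wells; lower values mean less growth of the strain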
Settings: S. cerevisiae deletion strains, growth OD

Measured: normalized growth

Cc1occc(=O)c1O
inactive: locus YAL021C, strain ccr4, active compounds read low 0.964 | locus YAL026C, strain drs2, active compounds read low 0.972 | locus YAL030W, strain snc1, active compounds read low 0.949 | locus YBL061C, strain skt5, active compounds read low 0.969 | locus YBR009C, strain hhf1, active compounds read low 0.984 | locus YBR021W, strain FUR4, active compounds read low 1 | locus YBR023C, strain chs3, active compounds read low 0.976 | locus YBR171W, strain sec66, active compounds read low 0.975 | locus YBR229C, strain ROT2, active compounds read low 1 | locus YBR231C, strain swc5, active compounds read low 0.964 | locus YBR279W, strain paf1, active compounds read low 0.944 | locus YCL011C, strain gbp2, active compounds read low 0.956 | locus YCL016C, strain dcc1, active compounds read low 0.978 | locus YCL029C, strain bik1, active compounds read low 1.02 | locus YCL061C, strain MRC1, active compounds read low 0.987 | locus YCL069W, strain vba3, active compounds read low 0.978 | locus YCR088W, strain abp1, active compounds read low 0.965 | locus YDL005C, strain med2, active compounds read low 0.967 | locus YDL035C, strain GPR1, active compounds read low 1.01 | locus YDL040C, strain nat1, active compounds read low 0.971 | locus YDL074C, strain BRE1, active compounds read low 1.01 | locus YDL101C, strain DUN1, active compounds read low 1.01 | locus YDL185W, strain tfp1, active compounds read low 1.01 | locus YDL192W, strain arf1, active compounds read low 1.02 | locus YDR001C, strain nth1, active compounds read low 0.953 | locus YDR069C, strain doa4, active compounds read low 1 | locus YDR101C, strain arx1, active compounds read low 0.991 | locus YDR137W, strain rgp1, active compounds read low 0.945 | locus YDR159W, strain sac3, active compounds read low 0.971 | locus YDR162C, strain NBP2, active compounds read low 1.02 | locus YDR195W, strain ref2 0.953 | locus YDR297W, strain sur2, active compounds read low 0.971 | locus YDR318W, strain mcm21, active compounds read low 1.02 | locus YDR334W, strain swr1, active compounds read low 0.929 | locus YDR335W, strain msn5, active compounds read low 0.964 | locus YDR388W, active compounds read low 1.01 | locus YDR392W, strain spt3, active compounds read low 0.917 | locus YDR502C, strain sam2, active compounds read low 0.999 | locus YEL003W, strain gim4, active compounds read low 0.956 | locus YEL037C, strain rad23, active compounds read low 0.961 | locus YEL061C, strain CIN8 (second series), active compounds read low 0.953 | locus YEL061C, strain CIN8, active compounds read low 1 | locus YER015W, strain faa2, active compounds read low 0.964 | locus YER016W, strain bim1, active compounds read low 0.958 | locus YER110C, active compounds read low 1.01 | locus YER111C, strain swi4, active compounds read low 0.966 | locus YER155C, strain BEM2 (second series), active compounds read low 0.97 | locus YER155C, strain BEM2, active compounds read low 0.993 | locus YER167W, strain BCK2, active compounds read low 0.995 | locus YFR010W, strain ubp6, active compounds read low 0.96 | locus YGL078C, strain dbp3, active compounds read low 1.03 | locus YGL086W, strain mad1, active compounds read low 0.982 | locus YGL167C, strain pmr1, active compounds read low 0.961 | locus YGL173C, strain kem1, active compounds read low 0.957 | locus YGL227W, strain vid30, active compounds read low 0.966 | locus YGL240W, strain doc1, active compounds read low 0.971 | locus YGL248W, strain PDE1, active compounds read low 1.01 | locus YGL253W, strain hxk2, active compounds read low 0.974 | locus YGR135W, strain pre9, active compounds read low 1.03 | locus YGR252W, strain gcn5, active compounds read low 1.08 | locus YHR013C, strain ard1, active compounds read low 0.947 | locus YHR027C, strain rpn1, active compounds read low 0.979 | locus YHR030C, strain SLT2, active compounds read low 1.01 and 1.04 | locus YHR079C, strain IRE1 (second series), active compounds read low 1.01 | locus YHR079C, strain IRE1, active compounds read low 1.03 | locus YHR094C, strain hxt1, active compounds read low 1.01 | locus YHR129C, strain ARP1, active compounds read low 1.01 | locus YHR142W, strain chs7, active compounds read low 0.919 | locus YHR200W, strain rpn10, active compounds read low 1.01 | locus YIL066C, strain RNR3, active compounds read low 1.01 | locus YIL073C, strain SPO22, active compounds read low 1.06 | locus YIL125W, strain kgd1, active compounds read low 1.02 | locus YIR030C, strain dcg1, active compounds read low 1 | locus YJL092W, strain hpr5, active compounds read low 0.976 | locus YJL095W, strain BCK1 (second series), active compounds read low 0.962 | locus YJL095W, strain BCK1, active compounds read low 1.01 and 1.02 | locus YJL115W, strain asf1, active compounds read low 0.95 | locus YJL129C, strain trk1, active compounds read low 0.95 | locus YJL134W, strain LCB3, active compounds read low 1.01 | locus YJL154C, strain vps35, active compounds read low 0.953 | locus YJL164C, strain tpk1, active compounds read low 0.969 | locus YJL166W, strain qcr8, active compounds read low 0.953 | locus YJL168C, strain set2, active compounds read low 0.999 | locus YJL187C, strain SWE1 (second series), active compounds read low 1.01 | locus YJL187C, strain SWE1, active compounds read low 0.977 | locus YJR043C, strain POL32, active compounds read low 1.01 | locus YJR066W, strain TOR1, active compounds read low 0.991
